Drawing on PubChem BioAssay AID1259418 (Broad Institute, 2018), this text covers max activity for 51 compounds.

About 840 (25%) of roughly 3,400 compounds were called active. Not shown: some 11% with an inconclusive outcome.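 Rule for the calls: active = fitted half-maximal concentration of signal decrease at or below twice the sample's top tested concentration; inconclusive = flat curve between -70 and -30 percent, or poor fit; inactive = flat within 30 percent, signal rise, or potency above limit.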 The list is a sample of the results. Entries with a potency or affinity are not part of this list.

The nature of this experiment: inhibitors of Toxoplasma growth in IFN-γ-primed HeLa – cell-based, ME49Luc, luciferase, 72 h, dose response (AID 1259418). The following applies: T. gondii ME49Luc in IFN-y HeLa, active compounds read low, -100% = high-dose IFN-γ control wells; at 19.5 µM unless noted.
Turning to `Cc1ccccc1-c1nc(CN2CCN(C(=O)NC3CCCCC3)CC2)c(C)o1`, the max activity is -12% [at 0.35 µM] (inactive).
To `Cc1cccc(-c2nc(Cn3nnc(-c4nc(-c5ccc(C(F)(F)F)cc5)no4)c3C)c(C)o2)c1` belongs -7.24% [at 0.16 µM] (inactive); to `Cc1ccc(C)c(N2CCN(c3nc(-c4ccc(Cl)cc4)nc4ccccc34)CC2)c1`, 16.9% (inactive).
To `O=S(=O)(c1ccc2c(c1)CCCC2)N1CCC2(CC1)NCCN=C2NCc1ccc2c(c1)OCO2` belongs 10.2% (inactive); to `Cc1ccc(S(=O)(=O)N2CCC3(CC2)NCCN=C3NCc2ccc3c(c2)OCO3)c(C)c1`, -18.3% (inactive).
To `CC(C)Cc1ccc(S(=O)(=O)N2CCC3(CC2)NCCN=C3NCc2ccc3c(c2)OCO3)cc1` belongs 12.4% [at 10 µM] (inactive).
With `COc1ccccc1NC(=O)COc1nc(C)nc2ccccc12`, the max activity was 14.7% (inactive).
To `COc1ccc(S(=O)(=O)N2CCC[C@@H]2C(=O)NCCc2csc(C)n2)cc1OC` belongs 10.7% [at 10 µM] (inactive); to `O=C(Cc1ccccc1)N1CCC2(CC1)CC(N1CCCC1)CO2` (stereo unspecified), 17.6% [at 2.6 µM] (inactive).
To `CC(C)CCNC(=O)Cn1c(=O)c(S(=O)(=O)c2ccccc2)cc2ccccc21` belongs -14% [at 0.16 µM] (inactive).
To `COc1ccc(CC(=O)Nc2ccc3c(c2)CCC(=O)N3C)cc1Cl` belongs 7.75% [at 10 µM] (inactive); to `CN1C(=O)CCc2cc(NC(=O)Cc3c(F)cccc3Cl)ccc21`, -7.19% [at 5 µM] (inactive).
As to `CN1C(=O)CCc2cc(NC(=O)C3CC3)ccc21`, the max activity was -5.59% [at 0.16 µM] (inactive).
To `CCN1C(=O)CCc2cc(NC(=O)Cc3ccc(OC)cc3)ccc21` belongs 7.03% [at 2.6 µM] (inactive).
To `CCN1C(=O)CCc2cc(NC(=O)Cc3ccc(Cl)cc3)ccc21` belongs 8.3% [at 2.6 µM] (inactive); to `COc1cccc(CCC(=O)Nc2ccc3c(c2)CCC(=O)N3C)c1`, 3.19% (inactive).
Turning to `COCC(=O)Nc1ccc2c(c1)CCC(=O)N2C`, the max activity was 6.56% [at 0.16 µM] (inactive).
To `CN1C(=O)CCc2cc(NC(=O)c3cccc(C(F)(F)F)c3)ccc21` belongs 6.55% [at 0.68 µM] (inactive); to `COc1cc(OC)c(NC(=O)Nc2ccc(-c3nc(-c4ccccc4)co3)cc2)cc1Cl`, 24.2% (inactive); to `CCOC(=O)CSc1nc(NCCc2ccc(OC)c(OC)c2)c2ccccc2n1`, 24.2% [at 0.68 µM] (inactive).
To `Cc1ccc(-c2nc(CN3CCN(C(=O)Nc4ccccc4C(F)(F)F)CC3)c(C)o2)cc1` belongs 15.9% [at 0.16 µM] (inactive); to `O=C(Nc1ccc(-c2nc(-c3ccccc3)co2)cc1)c1ccc2c(c1)OCO2`, 22.1% [at 0.35 µM] (inactive); to `COc1ccc(OC)c(NC(=O)Nc2ccc(-c3nc(-c4ccc(C)cc4C)co3)cc2)c1`, 12.1% [at 0.35 µM] (inactive).
Turning to `COc1cccc(-c2nc3c(s2)CN(C(=O)Nc2ccc(Br)cc2)CC3)c1`, the max activity is 6.77% (inactive).
For `Cc1ccc(-c2nc(Cn3nnc(-c4nc(-c5ccc(OCC(C)C)cc5)no4)c3C)c(C)o2)cc1`, the max activity was 21.2% [at 0.16 µM] (inactive).
To `CCOC(=O)C1CCN(S(=O)(=O)c2cc(-c3nc(C(C)(C)C)cs3)cs2)CC1` belongs 7.71% [at 0.68 µM] (inactive); to `CN1C(=O)CCc2cc(NC(=O)c3ccncc3)ccc21`, -16.2% [at 2.6 µM] (inactive); to `CN1C(=O)CCc2cc(NC(=O)c3ccsc3)ccc21`, 74.1% [at 10 µM] (inactive).
`Cc1ccc(-c2coc(-c3ccc(NC(=O)c4ccc(Br)o4)cc3)n2)cc1`: the max activity was 38% [at 2.6 µM] (inactive).
As for `O=C(Nc1ccc(-c2nc(-c3ccccc3)co2)cc1)Nc1cccc(F)c1`, the max activity is 13.5% (inactive).
To `Cc1nc(-c2ccc(F)cc2)sc1-c1ccc(SCCN2CCCCCC2)nn1` belongs 9.96% (inactive).
To `COc1ccc(-c2ccc(OCCNC(=O)c3sc(-c4ccccc4)nc3C)nn2)cc1` belongs 13.2% [at 0.16 µM] (inactive); to `COc1ccc(CC(=O)Nc2ccc(-c3nc(-c4ccc(C)cc4)co3)cc2)cc1`, 16.4% [at 0.35 µM] (inactive); to `O[C@H](CNC[C@@H](O)[C@H]1CCc2cc(F)ccc2O1)[C@@H]1CCc2cc(F)ccc2O1`, -7.92% [at 0.3 µM] (inactive).
As to `CNc1ncc(CN(C)C(=O)c2csc(C)n2)cn1`, the max activity is 20.8% (inactive).
To `Cc1ccc2c(c1)cc(S(=O)(=O)c1ccccc1)c(=O)n2CC(=O)NCc1ccccc1Cl` belongs 7.82% [at 0.68 µM] (inactive).
With `O=C(NCCc1csc(-c2ccccc2)n1)[C@H]1CSCN1C(=O)Cc1cccs1`, the max activity was 12.6% (inactive).
Turning to `Cc1ccc(C)c(-c2coc(-c3ccc(NC(=O)c4ccccc4)cc3)n2)c1`, the max activity was 11.8% [at 2.6 µM] (inactive).
To `Cc1ccc(-c2coc(-c3ccc(NC(=O)Nc4ccc(F)cc4F)cc3)n2)cc1` belongs 92.1% (inactive); to `COc1ccccc1NC(=O)Nc1ccc(-c2nc(-c3cc(C)ccc3C)co2)cc1`, 9.93% [at 0.16 µM] (inactive).
Regarding `COc1ccc(C(=O)Nc2ccc(-c3nc(-c4cc(C)ccc4C)co3)cc2)cc1OC`, the max activity is 9.52% [at 0.35 µM] (inactive).
To `COc1ccc(C)cc1NC(=O)Nc1ccc(-c2nc(-c3ccc(C)cc3C)co2)cc1` belongs 20.4% (inactive).
For `O=C(Nc1ccc(-c2nc(-c3ccccc3)co2)cc1)Nc1cc(F)ccc1F`, the max activity was 10.9% [at 2.6 µM] (inactive).
To `COc1ccc(C(=O)Nc2ccc(-c3nc(-c4ccc(C)cc4C)co3)cc2)cc1OC` belongs 45% (inactive).
To `COc1cc(C(=O)Nc2ccc(-c3nc(-c4ccc(C)cc4C)co3)cc2)cc(OC)c1OC` belongs 27.4% [at 5 µM] (inactive); to `COC(=O)c1ccc(NC(=O)Nc2ccc(-c3nc(-c4ccccc4)co3)cc2)cc1`, 75.7% [at 10 µM] (inactive); to `Cc1nc(CCNC(=O)C2CCN(C(=O)c3ccc(Br)o3)CC2)cs1`, 9.93% [at 5 µM] (inactive).
To `Cc1ccc(C)c(-c2coc(-c3ccc(NC(=O)c4cccs4)cc3)n2)c1` belongs 62.5% (inactive); to `COc1cc(C(=O)Nc2ccc(-c3nc(-c4cc(C)ccc4C)co3)cc2)cc(OC)c1OC`, -22.7% [at 0.16 µM] (inactive).
Regarding `COc1cc(NC(=O)Nc2ccc(-c3nc(-c4ccc(C)cc4)co3)cc2)cc(OC)c1OC`, the max activity is -16.6% [at 0.68 µM] (inactive).
To `Cc1ccc(-c2coc(-c3ccc(NC(=O)c4cccs4)cc3)n2)cc1` belongs 20.5% [at 0.35 µM] (inactive).
